Sampled rows, rich in hits. Any-hit rate of the full collection: about 0.43%.
GLA inh pH 4.5 = qHTS Assay for Inhibitors of Human alpha-Galactosidase at pH 4.5 | Alpha-galactosidase A (Homo sapiens), P06280 | purified enzyme, 4-MU-alpha-Gal fluorescence, pH 4.5 | activity change, negative = inhibition, % at 105 µM | 230,000 tested, under 10 active | AID 1467, 2008
Target sequence (P06280 whole entry, looked up): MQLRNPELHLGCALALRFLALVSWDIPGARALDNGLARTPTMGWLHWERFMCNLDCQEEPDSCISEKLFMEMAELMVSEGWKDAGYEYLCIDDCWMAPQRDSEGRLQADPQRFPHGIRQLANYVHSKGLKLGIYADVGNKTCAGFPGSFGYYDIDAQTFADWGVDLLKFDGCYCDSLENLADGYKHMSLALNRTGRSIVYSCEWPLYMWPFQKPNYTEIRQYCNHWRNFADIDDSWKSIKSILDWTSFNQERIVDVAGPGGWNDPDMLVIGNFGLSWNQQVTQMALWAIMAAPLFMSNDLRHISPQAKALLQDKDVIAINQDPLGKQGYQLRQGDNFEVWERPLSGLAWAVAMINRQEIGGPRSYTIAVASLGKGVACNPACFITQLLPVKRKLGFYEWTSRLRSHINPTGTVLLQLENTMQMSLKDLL
GAA spleen mod = qHTS Assay for Inhibitors and Activators of Human alpha-Glucosidase From Spleen Homogenate | Lysosomal alpha-glucosidase (Homo sapiens), P10253 | human spleen homogenate, 4-MU-alpha-glucoside fluorescence | Potency, µM (highest dose often 79.9 µM), most hits filed as inhibitors | 240,000 tested, 0.006% active
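AC50 values come from Hill-equation fits of concentration-response data, normalized to no-enzyme and full-activity controls. Enzyme source: 1 ug human spleen homogenate; 1 mM fluorogenic 4-MU glucoside, pH 5.0 citrate buffer, 37 C, 40 min.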
GAA inhib = qHTS Assay for Inhibitors of Human alpha-Glucosidase as a Potential Chaperone Treatment of Pompe Disease; purified human GAA, 4-MU-alpha-glucoside fluorescence; Potency, µM (titrated, usually from 76.9 µM), most hits filed as inhibitors; 200,000 tested, 0.005% active
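Enzyme (4 nM final) mixed with compound (up to 77 uM), then 4-MU-alpha-D-pyranoside (400 uM final) added; 20 min at room temperature, pH 5.0. Reaction stopped at pH 10, fluorescence read, AC50 derived by Hill fit.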
N370S GC = qHTS Assay for Inhibitors and Activators of N370S glucocerebrosidase as a Potential Chaperone Treatment of Gaucher Disease; N370S GC spleen homogenate, 4MU-glucoside fluorescence; Potency, µM (series often up to 59.4 µM), most hits filed as inhibitors; AID 2101, 2009; 330,000 tested, 0.092% active
GLA spleen mod = qHTS Assay for Inhibitors and Activators of Human alpha-Galactosidase From Spleen Homogenate. Alpha-galactosidase A (Homo sapiens), P06280. human spleen homogenate, 4MU-alpha-Gal fluorescence, 40 min. Potency, µM (top dose mostly 80 µM), usual class: inhibitors. 240,000 tested, 0.008% active. AID 2107, 2009
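Human spleen homogenate (1 ug) was the enzyme source, with 4-methylumbelliferyl-alpha-D-galactopyranoside (1 mM final) in pH 5.0 citrate buffer with 0.01% Tween-20. Compounds were titrated; after 40 min at 37C, NaOH/glycine stop, 4-MU fluorescence read; AC50 from Hill fits.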
GAA glycogen mod = qHTS Assay for Inhibitors and Activators of Human alpha-Glucosidase Cleavage of Glycogen. 300,000 tested, 0.38% active. recombinant GAA, glycogen substrate, Amplex Red glucose oxidase fluorescence. AID 2100, 2009. Potency, µM (top dose mostly 76.4 µM), actives largely listed as inhibitors;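 note: the screen sought inhibitors and activators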
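Natural-substrate format: glycogen cleavage by 4 nM human enzyme, glucose read by Amplex Red coupling (Ex 573, Em 610 nm). Normalized to enzyme and no-enzyme controls.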
Hits are given with their value; - = inactive; ? = inconclusive; . = not tested or not shown; ! = a repeat was not active; [ ] = dose if it differs, or a comment. Calls come from the whole dose curve; as a rule, active = well fitted curve in the direction sought with a large enough effect; inconclusive = small, poorly fitted or top-dose-only effect, or another doubt; inactive = no such curve, though single readings can be large; an effect the other way counts as inactive or inconclusive.

SMILES | GLA inh pH 4.5 | GAA spleen mod | GAA inhib | N370S GC | GLA spleen mod | GAA glycogen mod
CCCCN(CC)C(=O)C1CCCN(c2ncnc3c2nc2n3CCCCC2)C1 (centres undefined) | . | . | . | . | . | -
COc1cc(CNc2ccc3[nH]c(=O)[nH]c3c2)ccc1OCC(=O)NC(C)(C)C | - | - | - | - | - | ?
Cc1ccccc1CNC(=O)Nc1cccs1 | - | - | - | - | - | ?
CCOC(=O)/C(C#N)=C\c1cc(C)n(-c2ccccc2)c1C | - | - | - | - | - | -
Cc1cccc(Nc2nc(-c3ccc(O)cc3O)cs2)n1 | . | . | . | - | . | 40µM
Oc1ccc(-c2csc(Nc3ncccn3)n2)c(O)c1 | - | - | - | - | - | -
CCc1ccc(NC(=O)Nc2cccs2)cc1 | - | - | - | - | - | ?
O=C(N/N=C/c1ccc(O)c(O)c1)c1cc(-c2ccccc2)nc2ccccc12 | . | . | . | - | . | .
Cc1cccc(NC(=S)NNC(=S)NCc2ccccc2)c1 | - | - | - | -[12.8 µM] | - | 7.94µM
COc1cc(OC)c2c(c1C(CCN1CCOCC1)c1ccc(N(C)C)cc1)OC(=O)CC2c1ccc(N(C)C)cc1 (centres undefined) | - | - | . | 10µM | - | -
Nc1ccc(O)cc1C(=O)OCC(=O)C12CC3CC(CC(C3)C1)C2 | - | - | ? | - | - | 16µM
O=C1NCCCC2c3cc(O)c4ccccc4c3OC12N1CCCCC1 (centres undefined) | - | - | - | - | - | 25µM
CC(Sc1nc(=O)cc(N)n1CCc1ccccc1)C(=O)Nc1ccccc1C#N (centres undefined) | . | . | . | . | . | -
O=C1c2ccccc2C(=O)N1Cc1cc(Cl)c(O)c([N+](=O)[O-])c1 | . | . | . | - | . | -
COc1cc(OC)c(NC(=O)N2CCc3cc(S(=O)(=O)N4CCC(C)CC4)ccc32)cc1Cl | . | . | . | . | . | -
COc1cc(/C=N/Nc2nn3cnnc3c3ccccc23)ccc1O | - | - | - | - | - | 18µM
CCN(CC)CCCNC(=O)c1nn(-c2ccc(OC)c(Cl)c2)c(=O)c2c1c1ccccc1n2C | . | . | . | . | . | -
O=C(NCCN1CCOCC1)c1ccc2c(c1)N(Cc1ccccc1F)C(=O)c1ccccc1S2 | - | - | - | 10µM | - | -
COC(=O)c1ccccc1NC(=O)c1ccc2c(c1)CCN2S(=O)(=O)c1ccc(Cl)cc1 | . | . | . | . | . | -
CCOC(=O)CNc1c(-c2ccccc2)nc2ccc(Cl)cn12 | - | - | - | - | - | 4.5µM
Cc1ccc(O)c(NC(=O)c2ccco2)c1 | - | - | - | - | - | ?
CCOc1ccc(NC(=O)Nc2cccs2)cc1 | - | - | - | - | - | 20µM
COc1ccc(C(=O)NNc2ccccc2)cc1OC | - | - | - | - | - | 22µM
COc1cc(C(CCN2CCOCC2)c2c(OC)cc(OC)c3c2OC(=O)CC3c2ccc(N(C)C)cc2)cc(OC)c1OC (centres undefined) | - | - | . | ? | - | -
Cc1cc(Cl)ccc1OCC(=O)Nc1c(Cl)ccc2nsnc12 | . | . | . | . | . | -
SMILES | GLA inh pH 4.5 | GAA spleen mod | GAA inhib | N370S GC | GLA spleen mod | GAA glycogen mod
O=C(Nc1ccc(Cl)cc1)NC1CCCCC1 | - | - | - | - | - | -
NNc1nc(-c2ccccc2)cc(-c2ccccc2)n1 | - | - | - | - | - | -
CC(=O)Nc1ccc(Nc2nnc(-c3ccc(C)c(S(=O)(=O)NCCO)c3)c3ccccc23)cc1 | . | . | . | - | . | -
O=C(O)c1cc(Oc2ccc([N+](=O)[O-])cc2)cc(Oc2ccc([N+](=O)[O-])cc2)c1 | . | - | . | - | - | .
CCOC(=O)c1c(NC(=O)CCCOc2ccc(C(C)(C)C)cc2)sc2c1CCC2 | . | . | . | . | . | -
Cc1ccn2c(C(=O)NN=C3CCCCCCC3)c(C)nc2c1 | - | - | - | - | - | 39.8µM
COc1ccc(NCN2C(=O)C3C4C=CC(C4)C3C2=O)cc1 (centres undefined) | - | - | - | - | - | 28µM
O=C(CSc1ncc(C(F)(F)F)cc1Cl)N1CCN(S(=O)(=O)c2ccc(Cl)cc2)CC1 | - | - | ? | - | - | -
Cc1ccc2nc(-c3ccc(O)cc3)c(Nc3ccc4c(c3)OCCO4)n2c1 | - | - | -[15.4 µM] | ? | - | 14µM
C=C(C)C(O)/C=C/c1ccc(C)cc1 (centres undefined) | . | -[17.4 µM] | . | -[12.8 µM] | -[17.5 µM] | .
C=CCn1cc(/C=N/Nc2nc3ccccc3[nH]2)c2ccccc21 | - | - | - | ? | - | 28µM
Cn1c(SCC(=O)c2ccc(O)c(O)c2)nnc1-c1ccccc1 | . | . | . | - | . | 1.78µM
Cc1ccccc1-c1cncnc1NCc1cccnc1 | . | - | . | - | - | .
O=C1C=C(Nc2ccccc2O)c2ccccc2C1=O | - | ? | - | - | - | 12µM
Cc1ccc(C)c(NNC(N)=S)c1 | - | - | - | - | - | 9.9µM
Nc1ccc(N2CCOCC2)c2nonc12 | - | - | - | - | - | 7µM
Cc1ccc(-c2nnc(Nc3ccc(O)cc3)c3ccccc23)cc1S(=O)(=O)NC(C)(C)CO | . | . | . | . | . | 8.9µM
O=c1c(O)cccc2cc(O)c(O)c(O)c12 | - | - | - | - | - | 14µM
Cc1cc(C(=O)NNC(=S)Nc2ccccc2)nn1C | - | - | - | - | - | 3.5µM
O=C(O)c1ccccc1O[C@@H]1O[C@H](C(=O)O)[C@@H](O)[C@H](O)[C@H]1O | . | - | . | - | - | .
COc1ccccc1N1CCN(CCCCN2C(=O)c3ccccc3C2=O)CC1 | - | - | . | - | 10µM! | .
Cc1cccc2c3c(ccc12)C1=C(C(=O)C3=O)[C@@H](C)CO1 | . | - | . | - | - | .
Cc1ccc(N2CCN(C(=O)C3CCN(S(=O)(=O)c4ccc5c(c4)oc(=O)n5C)CC3)CC2C)cc1 (centres undefined) | . | . | . | . | . | -
CCOC(=O)NC1(NCc2ccccc2)Oc2ccccc2O1 | - | - | - | - | - | 15.7µM
CCN(C(=O)Cn1c(=O)oc2cc(S(=O)(=O)N3CCCCC3)ccc21)c1ccccc1 | . | . | . | . | . | -
O=C(OCC1OC(OC(=O)c2cc(O)c(O)c(OC(=O)c3cc(O)c(O)c(O)c3)c2)[C@@H](OC(=O)c2cc(O)c(O)c(OC(=O)c3cc(O)c(O)c(O)c3)c2)C(OC(=O)c2cc(O)c(O)c(OC(=O)c3cc(O)c(O)c(O)c3)c2)C1OC(=O)c1cc(O)c(O)c(OC(=O)c2cc(O)c(O)c(O)c2)c1)c1cc(O)c(O)c(OC(=O)c2cc(O)c(O)c(O)c2)c1 (some centres undefined) | ? | ? | . | ? | - | .
CNC(=O)CSc1cn(CC(=O)N2CCCCCC2)c2ccccc12 | . | . | . | . | . | 50µM
Cc1ccc2c(c1)c(CC(NC(=O)c1ccccc1Oc1ccccc1)C(=O)O)cn2C(=O)OCc1ccccc1 (centres undefined) | . | - | . | - | - | .
CCOC(=O)c1[nH]nc(-c2cc(CC)c(O)cc2O)c1-c1cscn1 | - | - | - | - | - | 12µM
Cc1ccc(NC(=O)c2ccc(CNS(=O)(=O)c3ccc4c(c3)C(C)(C)C(=O)N4C)cc2)cc1C | . | . | . | . | . | -

High-throughput results deposited in PubChem BioAssay by National Center for Advancing Translational Sciences (NCATS).
